In PubChem BioAssay:
The source made the active and inactive calls.

Key:
[1] = small molecules captured by biotinylated probe aFSTL3 – biochemical, small-molecule microarray, fluorescence 635/667, stem cell growth factor project, primary screen (AID 1064); details: higher = more signal;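 also: measures binding of the biotinylated anti-FSTL3 antibody to printed compounds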
[2] = binders from COS7 lysate, DM2A8 probe, primary screen, torsin A project, cell lysate, small-molecule microarray, fluorescence 635/667 (AID 1065); details: higher = more signal, COS7 lysate expressing mutant human TOR1A
[3] = small molecules captured by biotinylated probe aFGF2 – biochemical, small-molecule microarray, fluorescence 635/667, stem cell growth factor project, primary screen (AID 1067); details: higher = more signal;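 also: measures binding of biotinylated aFGF2 protein to printed compounds on slides; z-score merges feature fluorescence and signal-to-noise across triplicate slides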
[4] = small molecules captured by biotinylated probe aFGF10 – biochemical, small-molecule microarray, fluorescence 635/667, stem cell growth factor project, primary screen (AID 1071); details: higher = more signal;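 also: score merges 667 nm spot intensity and signal to noise from triplicate slides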
[5] = target: Neurogenic locus notch homolog protein 2 (Homo sapiens) (UniProt Q04721); assay: small molecules binding Notch2 protein – biochemical, small-molecule microarray, 635 nm fluorescence, stem cell growth factors, primary screen (AID 1073); details: higher = more signal
Chain of Neurogenic locus notch homolog protein 2 (Homo sapiens) (Q04721 whole entry, looked up, canonical isoform): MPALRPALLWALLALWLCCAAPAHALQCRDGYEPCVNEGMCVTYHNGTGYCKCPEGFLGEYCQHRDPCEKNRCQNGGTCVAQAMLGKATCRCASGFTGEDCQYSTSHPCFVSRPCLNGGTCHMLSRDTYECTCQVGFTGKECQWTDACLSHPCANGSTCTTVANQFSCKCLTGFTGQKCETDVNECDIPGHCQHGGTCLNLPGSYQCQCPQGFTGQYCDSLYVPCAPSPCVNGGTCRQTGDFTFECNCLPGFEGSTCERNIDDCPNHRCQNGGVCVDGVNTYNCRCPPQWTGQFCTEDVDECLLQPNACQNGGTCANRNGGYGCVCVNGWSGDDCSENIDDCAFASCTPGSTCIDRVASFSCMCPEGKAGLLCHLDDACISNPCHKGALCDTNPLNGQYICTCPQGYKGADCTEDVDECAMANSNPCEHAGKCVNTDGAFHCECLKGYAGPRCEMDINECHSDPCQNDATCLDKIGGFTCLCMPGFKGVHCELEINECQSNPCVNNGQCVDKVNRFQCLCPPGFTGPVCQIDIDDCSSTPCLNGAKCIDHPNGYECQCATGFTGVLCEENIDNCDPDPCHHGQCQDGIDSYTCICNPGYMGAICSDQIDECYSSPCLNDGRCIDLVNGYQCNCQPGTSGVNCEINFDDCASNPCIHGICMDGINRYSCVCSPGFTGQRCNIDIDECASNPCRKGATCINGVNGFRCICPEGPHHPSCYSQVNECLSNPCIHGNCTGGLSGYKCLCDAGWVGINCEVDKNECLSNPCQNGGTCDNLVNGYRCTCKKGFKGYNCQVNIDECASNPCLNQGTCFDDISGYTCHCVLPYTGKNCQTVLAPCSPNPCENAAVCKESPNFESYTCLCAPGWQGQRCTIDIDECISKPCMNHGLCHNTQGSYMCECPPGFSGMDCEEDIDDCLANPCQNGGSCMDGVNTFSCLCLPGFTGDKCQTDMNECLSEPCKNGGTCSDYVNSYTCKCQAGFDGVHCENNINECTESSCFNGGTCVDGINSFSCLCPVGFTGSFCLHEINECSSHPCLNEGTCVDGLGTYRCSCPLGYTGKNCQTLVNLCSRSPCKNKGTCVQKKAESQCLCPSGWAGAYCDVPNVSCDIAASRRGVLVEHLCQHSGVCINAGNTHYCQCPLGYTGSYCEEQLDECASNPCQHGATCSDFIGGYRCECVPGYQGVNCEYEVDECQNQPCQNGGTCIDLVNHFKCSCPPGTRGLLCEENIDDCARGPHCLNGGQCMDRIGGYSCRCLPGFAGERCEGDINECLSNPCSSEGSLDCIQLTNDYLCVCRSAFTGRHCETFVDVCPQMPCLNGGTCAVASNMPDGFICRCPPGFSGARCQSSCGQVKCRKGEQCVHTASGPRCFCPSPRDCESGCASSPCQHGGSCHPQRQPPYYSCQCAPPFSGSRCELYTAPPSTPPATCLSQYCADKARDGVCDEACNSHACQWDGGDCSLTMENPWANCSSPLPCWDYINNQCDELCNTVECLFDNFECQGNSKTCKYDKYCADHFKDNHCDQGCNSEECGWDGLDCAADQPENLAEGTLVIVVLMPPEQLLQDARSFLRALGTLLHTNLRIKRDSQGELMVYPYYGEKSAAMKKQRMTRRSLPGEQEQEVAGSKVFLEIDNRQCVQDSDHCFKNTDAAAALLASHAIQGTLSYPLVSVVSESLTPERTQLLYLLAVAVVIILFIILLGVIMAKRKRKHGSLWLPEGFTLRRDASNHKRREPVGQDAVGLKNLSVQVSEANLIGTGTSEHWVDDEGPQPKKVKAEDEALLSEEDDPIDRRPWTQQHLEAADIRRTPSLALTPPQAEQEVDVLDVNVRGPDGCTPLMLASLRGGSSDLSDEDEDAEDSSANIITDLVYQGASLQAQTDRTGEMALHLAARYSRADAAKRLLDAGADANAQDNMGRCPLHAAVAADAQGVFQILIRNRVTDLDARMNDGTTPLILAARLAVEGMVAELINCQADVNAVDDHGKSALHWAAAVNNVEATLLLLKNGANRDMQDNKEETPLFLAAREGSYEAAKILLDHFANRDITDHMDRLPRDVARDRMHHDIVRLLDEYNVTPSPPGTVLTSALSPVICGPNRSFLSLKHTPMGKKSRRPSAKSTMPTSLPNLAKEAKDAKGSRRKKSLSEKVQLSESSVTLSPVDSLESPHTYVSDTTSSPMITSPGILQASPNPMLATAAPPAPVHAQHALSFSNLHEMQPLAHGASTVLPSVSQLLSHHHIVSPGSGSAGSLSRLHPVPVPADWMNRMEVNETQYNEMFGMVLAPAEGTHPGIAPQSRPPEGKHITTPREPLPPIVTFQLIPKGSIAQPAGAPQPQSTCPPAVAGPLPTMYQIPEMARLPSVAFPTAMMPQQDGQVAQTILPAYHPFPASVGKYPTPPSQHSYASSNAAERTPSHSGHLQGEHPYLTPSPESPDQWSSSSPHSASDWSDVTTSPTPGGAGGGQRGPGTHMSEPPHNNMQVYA

[6] = target: Pro-neuregulin-1, membrane-bound isoform (Homo sapiens) (UniProt Q02297); assay: small molecules binding neuregulin-1 protein – biochemical, small-molecule microarray, fluorescence 635/667, psychiatric disease protein project, primary screen (AID 1075); details: NRG1 binding, 635 nm fluorescence, higher = more signal;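 also: score combines 667 nm spot fluorescence with signal to noise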
Chain of Pro-neuregulin-1, membrane-bound isoform (Homo sapiens) (Q02297 whole entry, looked up, the tested form may be a part, canonical isoform): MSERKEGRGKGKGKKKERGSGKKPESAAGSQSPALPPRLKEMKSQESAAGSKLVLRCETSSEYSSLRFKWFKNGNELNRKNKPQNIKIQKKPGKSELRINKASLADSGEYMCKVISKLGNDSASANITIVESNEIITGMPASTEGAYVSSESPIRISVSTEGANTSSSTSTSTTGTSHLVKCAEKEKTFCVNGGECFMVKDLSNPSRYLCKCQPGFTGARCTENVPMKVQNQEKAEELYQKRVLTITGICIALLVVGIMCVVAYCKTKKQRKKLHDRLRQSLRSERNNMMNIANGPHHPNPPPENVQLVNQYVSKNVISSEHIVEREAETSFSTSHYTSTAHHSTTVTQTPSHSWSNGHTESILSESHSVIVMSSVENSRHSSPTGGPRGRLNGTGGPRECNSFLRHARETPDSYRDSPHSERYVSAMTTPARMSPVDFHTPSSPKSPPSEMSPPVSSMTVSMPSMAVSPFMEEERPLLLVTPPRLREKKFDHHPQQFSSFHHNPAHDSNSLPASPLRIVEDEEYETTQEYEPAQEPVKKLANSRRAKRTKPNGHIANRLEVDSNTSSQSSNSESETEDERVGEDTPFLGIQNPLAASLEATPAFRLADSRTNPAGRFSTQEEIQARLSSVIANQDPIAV

[7] = system: Neuregulin-1 EGF-like domain; assay: small molecules binding NRG1 EGF domain – biochemical, small-molecule microarray, 635 nm fluorescence, primary screen (AID 1081); details: higher = more signal;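 also: binding of the protein to compounds printed on small-molecule microarray slides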
[8] = FRG1 expression reporter modulators in myotubes – cell-based, C2C12 myotubes, firefly/Renilla luciferase, luminescence, FRG1 inhibition for FSHD, primary screen (AID 1084); details: FRG1 promoter luciferase, higher = more signal, called active from +8 up or from −8 down
[9] = small molecules captured by biotinylated probe aFST – biochemical, small-molecule microarray, fluorescence 635/667, stem cell growth factor project, primary screen (AID 1086); details: higher = more signal;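 also: score merges 667 nm fluorescence with signal-to-noise of each printed compound spot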
[10] = binders of probe aHhip on microarray, primary screen, stem cell growth factor project, biochemical, small-molecule microarray, fluorescence 635/667 (AID 1087); details: higher = more signal;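 also: score merges spot fluorescence at 667nm with spot signal to noise ratio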

SMILES	composite z-score [1]	composite z-score [2]	composite z-score [3]	composite z-score [4]	composite z-score [5]	composite z-score [6]	composite z-score [7]	z-score [8]	composite z-score [9]	composite z-score [10]
[N-]=[N+]=Nc1ccccc1C[C@@]1(C(=O)N2CCOCC2)N=C(c2ccc(OCCCO)cc2)O[C@@H]1c1ccccc1N=[N+]=[N-]	1.14	0.782	0.195	0.707	1.45	0.889	1.12	-1.36 (inactive)	1.18	0.0511
CCOC(=O)C[C@H]1[C@H](OC(=O)c2cc3ccccc3oc2=O)[C@@H](NC(=O)C2CCCCC2)c2cc(OCCCO)ccc2N1C(=O)c1ccc2ccccc2n1	-0.662	0.0931	-0.179	0.414	0.432	0.295	0.675	-0.541 (inactive)	0.33	-0.0645
C#CCNC(/C=C/c1ccccc1)CO (stereo not given)	-0.383	0.329	-0.0973	0.41	0.495	-0.21	-0.0021	-0.156 (inactive)	0.155	-0.0237
COCCCNC(=O)[C@@]1(c2ccc([N+](=O)[O-])cc2)CC(=O)N(C2CCCCC2)[C@@H]1c1ccc(CO)cc1	-1.19	-0.655	-0.248	0.174	-0.243	0.763	1.39	-0.912 (inactive)	-0.604	-0.859
O=C1C2C=CC(C(O)c3ccccc3)N(n3cnnc3)C2C(=O)N1Cc1ccccc1 (stereo not given)	0.43	-0.399	-0.0598	0.118	0.729	1.33	0.544	-1.43 (inactive)	0.364	-0.16
C=C[C@H](OC)[C@@H](OC(=O)Nc1ccc(SC)cc1)c1ccc(OC)c(O)c1	0.687	-0.368	-0.141	-0.748	-0.708	-0.231	0.164	1.2 (inactive)	-0.595	-0.0994
CC(C)(C)OC(=O)CC[C@@]1(C(=O)NCc2ccccc2)N=C(c2ccc(OCCCO)cc2)O[C@@H]1c1ccccc1	0.844	1.96	0.0096	0.0922	1.24	1.5	1.27	-2.49 (inactive)	1.14	-0.304
NC(=O)NCC#Cc1ccc2c(c1)[C@]1(C(=O)N2)[C@H](C(=O)N2CCCCCCC2)[C@H]2C(=O)O[C@H](c3ccccc3)[C@H](c3ccccc3)N2[C@@H]1c1ccccc1OCCO	3.86	2.03	0.876	0.921	1.43	1.92	0.589	0.423 (inactive)	3.38	0.526
NC(=O)NCC#Cc1ccc2c(c1)[C@]1(C(=O)N2)[C@H](C(N)=O)[C@H]2C(=O)O[C@H](c3ccccc3)[C@H](c3ccccc3)N2[C@@H]1c1ccccc1OCCO	0.163	0.494	0.0143	0.0467	0.335	0.221	-0.0706	-0.317 (inactive)	0.597	-0.0645
COc1cccc([C@@H]2[C@@H](C)CC[C@H]3C(=O)N4[C@H](c5cccc(OC)c5)[C@@H](C)CC[C@H]4C(=O)N23)c1	-0.197	0.683	-0.0355	0.483	1.01	0.25	0.285	-1.21 (inactive)	0.0794	-0.0994
O=C1O[C@@H](c2ccccc2)[C@@H](c2ccccc2)N2[C@@H](c3ccc(O)cc3)[C@]3(C(=O)Nc4ccccc43)[C@@H](C(=O)N3CCN(c4ncccn4)CC3)[C@H]12	0.0022	0.637	0.142	0.0271	-0.486	0.474	1.25	-3.02 (inactive)	0.0944	0.0274
CN(C)CCCC[C@@H]1NC(=O)[C@@H]2C[C@H](C(=O)O)[C@H](c3ccc(O)cc3)N2C1=O	0.491	0.738	-0.128	0.217	-0.0401	0.237	1.28	1.7 (inactive)	0.212	-0.279
CCC(=O)[C@]12O[C@@]3([C@@H]4C(=O)OCC[C@@H]41)N(CC)C(C)=C(C(=O)OC)[C@@H](c1ccccc1)N3C2=O	0.162	-0.337	-0.116	0.0911	-0.925	0.0983	0.966	-0.13 (inactive)	-0.255	0.176
CCOC(=O)C1=C[C@@H](c2ccccc2)N(S(=O)(=O)c2ccc(C)cc2)[C@H]1c1ccc(F)cc1	-0.0809	0.347	-0.0317	0.493	1.6	0.871	0.949	-2.62 (inactive)	0.541	0.0139
CC(C)N1CC=CC23O[C@@H]4/C=C\CCCOC(=O)C4[C@H]2C(=O)N(CCCCCO)[C@@H]3C1=O (stereo not given in full)	0.378	2.29	-0.226	-1.52	-2.17	1.16	0.665	0.561 (inactive)	-0.729	0.0176
C#CCCCON=C1C[C@@H](O)[C@@H](O)[C@@H]2[C@@H]3C(=O)N(Cc4ccc5c(c4)OCO5)C(=O)[C@@H]3CC[C@@H]12	-0.158	-0.022	-0.0684	0.456	0.204	0.166	0.562	-0.177 (inactive)	0.351	0.0695

SMILES	composite z-score [1]	composite z-score [2]	composite z-score [3]	composite z-score [4]	composite z-score [5]	composite z-score [6]	composite z-score [7]	z-score [8]	composite z-score [9]	composite z-score [10]
CCCC/C=C/[C@H]([C@@H](O)Cc1ccccc1)N(CC#Cc1ccccc1)Cc1ccccc1Br	1.22	-0.37	-0.21	-1.17	-0.749	-0.169	-0.291	-0.506 (inactive)	-0.74	-0.584
C=C(CCCC)C(=O)CC[C@@H](OC(=O)c1cccnc1)c1cccc(OCCO)c1	0.116	0.908	0.0766	1.07	-0.552	0.544	0.586	0.197 (inactive)	0.344	-0.0645
COC(=O)[C@@]1(Cc2ccccc2CN=[N+]=[N-])N=C(c2ccc(OCCCO)cc2)O[C@H]1c1ccccc1N=[N+]=[N-]	0.127	-0.523	-0.0004	-0.259	0.167	1.09	1.13	1.17 (inactive)	0.19	0.0826
CCC1=C2CN(Cc3ccccc3Br)[C@@H]([C@@H](O)Cc3ccccc3)C2C=CCC1 (stereo not given in full)	-0.525	-0.12	-0.0858	0.528	0.814	0.421	0.817	-1.83 (inactive)	0.788	0.0881
CO[C@@H]1COC(=O)[C@H](C)NC(=O)CC=C[C@@H](C)[C@H](OC)COC(=O)[C@H](C)NC(=O)CC=C[C@H]1C	-0.348	0.395	-0.112	0.269	0.208	-0.0025	0.0912	0.0543 (inactive)	0.0054	-0.146
C[C@@H]1CC[C@H]2C(=O)N3[C@@H](CC[C@@H](C)[C@@H]3c3cccc(N4CCOCC4)c3)C(=O)N2[C@H]1c1cccc(N2CCOCC2)c1	0.0943	0.378	-0.166	0.616	0.92	0.414	1.1	-0.531 (inactive)	0.619	1.3
CO[C@H]1O[C@H](CO)[C@@H](OC(=O)Nc2ccc(Oc3ccccc3)cc2)[C@H](OC(=O)Nc2ccccc2-c2ccccc2)[C@H]1OC(=O)Nc1ccccc1-c1ccccc1	-0.448	0.44	0.104	1.04	1.51	1.52	1.35	-0.441 (inactive)	0.33	-0.0672
CC(C)(C)OC(=O)CC[C@]1(C(=O)N2CCCCC2)N=C(c2ccc(OCCCO)cc2)O[C@H]1c1ccccc1	-0.187	1.67	0.136	1.07	1.55	1.53	1.27	-4.25 (inactive)	0.772	-0.299
Cc1ccc(S[C@]2(C(=O)NC(C)C)CC(=O)N(C3Cc4ccccc4C3)[C@@H]2c2ccc(CO)cc2)cc1	-0.796	0.172	-0.148	0.301	-0.586	1.42	0.62	-2.74 (inactive)	-0.554	-0.292
COCCOC(=O)N1C(=O)[C@@]2(c3cc(C#CCCO)ccc31)[C@H](C(=O)N1CCCCCCC1)[C@H]1C(=O)O[C@H](c3ccccc3)[C@H](c3ccccc3)N1[C@@H]2c1ccc(O)cc1	2.61	1.22	0.188	0.514	1.15	1.17	1.13	-2.05 (inactive)	2.25	0.497
CC(=O)NCCCC[C@@H]1NC(=O)[C@@H]2C[C@H](C(=O)NCCCCCNC(=O)CS)[C@H](c3ccc(O)cc3)N2C1=O	0.123	-0.383	-0.226	-1.38	-0.83	0.0942	1.15	-1.14 (inactive)	-0.735	-0.388
O=C(CS)NCCCCCNC(=O)[C@H]1C[C@H]2C(=O)N[C@@H](Cc3ccccc3)C(=O)N2[C@H]1c1ccc(O)cc1	0.593	0.395	-0.0176	0.645	1.02	0.541	1.23	0.658 (inactive)	0.446	-0.0919
CCOC(=O)C[C@H]1[C@H](OC(=O)Cc2ccc3c(c2)OCO3)[C@@H](NC(=O)c2ccc3ccccc3c2)c2cc(OCCCO)ccc2N1C(=O)Cc1ccc(OC)cc1	-0.0089	0.237	-0.0239	0.546	0.947	0.759	0.358	-1.63 (inactive)	0.533	0.0274
CC[C@@H]1C=C(C(=O)O)[C@H](c2ccccc2)N1S(=O)(=O)c1ccc([N+](=O)[O-])cc1	0.0455	-0.0271	-0.0669	0.223	0.989	1.86	1.08	-2.22 (inactive)	0.13	-0.0831
C=CCC(OC(C)=O)[C@@H]1[C@@H](N(Cc2cc3ccccc3o2)C(=O)Cc2ccc(F)cc2)c2cc(OCCCO)ccc2N1C(=O)c1ccc(-c2ccccc2)cc1 (stereo not given in full)	0.117	-0.103	-0.116	-0.263	-0.079	-0.399	-1.03	0.051 (inactive)	0.141	-0.0645
C=CC[C@@]1(C(=O)NCC(O)CO)N=C(c2ccc(OCCCO)cc2)O[C@@H]1c1ccccc1CN=[N+]=[N-] (stereo not given in full)	0.325	0.674	-0.11	-0.355	0.13	1.79	1.23	-2.68 (inactive)	0.966	-0.236
